The results in this text go back to PubChem BioAssay (EPA / NIEHS).

A word on the AC50: it is the concentration giving half of the maximal activity seen.

Calls of active or inactive are those of the source. How the source made its calls: active means hit-call score of the fitted dose curve at least 0.9, where 1 is the maximum; inactive means score below 0.9.

A short description of this assay: ATG_NRF2_ARE_CIS: Attagene CIS-FACTORIAL HepG2 Assay for human Nuclear Factor Erythroid 2 Related Factor 2 (NFR2) response to Antioxidant Response Elements (ARE) (AID 2282992). The note with it: HepG2 Attagene ARE/NRF2 reporter, transcription factor activity; actives raise or lower the signal. As for the experimental part:
ATG_CIS is a cell-based, multiplexed-readout assay that uses HepG2, a human liver cell line, with measurements taken at 24 hours after chemical dosing in a 24-well plate.ATG_NRF2_ARE_CIS is one of 52 assay component(s) measured or calculated from the ATG_CIS assay. It is designed to make measurements of mRNA induction, a form of inducible reporter, as detected with fluorescence intensity signals by Reverse transcription polymerase chain reaction (RT-PCR) and Capillary electrophoresis technology.Data from the assay component ATG_NRF2_ARE_CIS was analyzed into 1 assay endpoint. This assay endpoint, ATG_NRF2_ARE_CIS, was analyzed with bidirectional fitting relative to DMSO as the negative control and baseline of activity. Using a type of inducible reporter, measures of mRNA for gain or loss-of-signal activity can be used to understand the reporter gene at the transcription factor-level as they relate to the gene NFE2L2. Furthermore, this assay endpoint can be referred to as a primary readout, because this assay has produced multiple assay endpoints where this one serves a reporter gene function. To generalize the intended target to other relatable targets, this assay endpoint is annotated to the dna binding intended target family, where the subfamily is basic leucine zipper.
Human liver HepG2 cells are transiently transfected with multiple reporter transcription units (MRTUs) in 6-well plates using FuGene 6 reagent (Roche; 3 ml FuGene/1 mg DNA). The MRTU constructs are regulated by a cis-regulating element (promoter). […] A major difference between the CIS and TRANS system is that in CIS activities of endogenous TFs are measured, whereas the TRANS assay evaluates changes in activities of exogenous, chimeric NR-Gal4 proteins. […] At the end of 24 hour incubation, total RNA was isolated using TriZol reagent (Invitrogen). The isolated RNA is then reverse-transcribed using oligo(dT) primer and Mo-MLV reverse transcriptase (Invitrogen) with DNAse I (Ambion) treatment for 30 min. The one-tenth of the produced cDNA was amplified by PCR using Taq DNA polymerase (Invitrogen) and two reporter sequence-specific primers. The PCR products were fluorescently labeled by primer extension with 6-arboxyfluorescein (6-FAM) 5'-labeled reporter sequence-specific primer (2 min at 95 C, 20 s at 68 C and 10 min at 72 C) and these products were digested with 5U of HpaI (New England Biolabs) for 2h at 37 C. The fragments were purified using Qiaquick PCR columns (Qiagen), analyzed on an ABI 3130xL genetic analyzer (Applied Biosystems) with peak positions identified by using a set of X-rhodamine (ROX)-labeled MapMarker1000 molecular weight standards (BioVentures). The raw capillary electrophoresis data was processed using Attagraph software (Attagene).
In the case of `CC(C)(COC(=O)c1ccccc1)COC(=O)c1ccccc1`, the compound was classed as inactive.
Turning to `CCCCCCCCCCCCCCCC(=O)O`, the outcome was inactive.
Take `O=CCCc1ccccc1`: the AC50 was 38 µM (active).
On to `CCCC(C)C=O` (stereo not given), for which the compound was called inactive.
As to `O=C1CCCCCCCCCCCCCCO1`, the AC50 is 74.4 µM (active).
For the compound `OCC(CO)(CO)COCC(CO)(CO)CO`, the result was inactive.
With `CC(=O)Nc1ccccc1O`, the call was inactive.
Still for that read-out and setting: in the case of `CCCC(=O)C(C)=O` it was “inactive”; in that of `O=C1O[C@@H]2[C@@H](O)[C@H](O)O[C@@H]2[C@H]1O`, “inactive”; in that of `CC(CC(C)(C)C)CC(C)(C)CC(C)(C)C` (stereo not given), “inactive”.
The same measure, in the same setting: in the case of `O=C(Cl)c1cccc(C(=O)Cl)c1` it was “inactive”.
For `O=S(=O)(O)c1ccc(O)c2ncccc12`, the compound was classed as inactive.
The same measure, in the same setting: in the case of `NCCCCCCN` it was “inactive”.
On the same count and under the same terms, in the case of `COc1c(Cl)c(Cl)c(Cl)c(Cl)c1Cl` it was “inactive”; in that of `OCc1cccnc1`, “inactive”.
On to `CCn1c2ccccc2c2cc(N)ccc21`, for which the AC50 is 26.4 µM (active).
For the compound `CCCC[n+]1ccccc1`, the compound was classed as inactive.
For the compound `CCCCC[Si](OCC)(OCC)OCC`, the outcome was inactive.
Same read-out and setting: with `CCCc1ccccc1O` the entry was “inactive”; with `CCCCCCCCCC=O`, “inactive”.
Same read-out and setting: with `CC(C)C(C)(C)C(C)(C)C(C)(C)S` the entry was “inactive”.
On the same count and under the same terms, in the case of `CCCCCCOC(=O)CC` it was “inactive”; in that of `CCCCCCCCCCCCCOS(=O)(=O)O`, “inactive”; in that of `c1ccc(CCCc2ccccn2)cc1`, “inactive”.
In the case of `NCCOCCO`, the outcome was inactive.
In the case of `COc1nc(C)nc(N)n1`, the result was inactive.
With `C[Si](O[Si](C)(C)C)O[Si](C)(C)C`, the outcome was inactive.
Still for that read-out and setting: in the case of `CCCCOCCOCCOCCOCCO` it was “inactive”; in that of `CC(C)C1CCC(O)CC1` (stereo not given), “inactive”.
Still for that read-out and setting: with `COc1ccc(O)cc1` the entry was “inactive”; with `Cc1cccc(C)c1[N+](=O)[O-]`, “inactive”.
Regarding `COC(=O)C1=C(C)NC(C)=C(C(=O)OCCN(C)Cc2ccccc2)C1c1cccc([N+](=O)[O-])c1` (stereo not given), the result was inactive.
Same read-out and setting: with `CCC(O)CO` (stereo not given) the entry was “inactive”; with `CNCCO`, “inactive”.
Same read-out and setting: in the case of `CC(CN1c2ccccc2Sc2ccccc21)N(C)C` (stereo not given) it was “inactive”; in that of `CCCCCC(=O)OCCc1ccccc1`, “inactive”; in that of `Cc1cc(C2(c3cc(C)c(O)cc3C)OS(=O)(=O)c3ccccc32)c(C)cc1O`, “inactive”.
Take `Cc1ccc(O)c(C(C)(C)C)c1`: the AC50 was 25.2 µM (active).
Regarding `CC(=O)[C@H]1CC[C@H]2[C@@H]3CC=C4C[C@@H](O)CC[C@]4(C)[C@H]3CC[C@]12C`, the AC50 is 16.5 µM (active).
With `COc1cc(C(C)(C)C)c(O)c(C(C)(C)C)c1`, the outcome was inactive.
